For 52 compounds, INHIBITION results are on record in ChEMBL document CHEMBL4513216, “Probing the Open Global Health Chemical Diversity Library for Multistage-Active Starting Points for Next-Generation Antimalarials” (ACS Infect Dis, 2020).

Out of some 69,000 compounds screened, about 8,600 (12%) showed an effect of 50% or more. The entries come from a sample that favours strong results as a whole.

The subject of the assay is Plasmodium berghei. The assay is described as follows: Screen against P. berghei liver stage (PbLuc), transformed with Luciferase, at 10uM. As to conditions: tested at 10 uM. The format is functional, HepG2.
For the compound `CN(Cc1cc(Br)cn1C)C(=O)Cc1cccc(O)c1`, the INHIBITION came to 50.8%. Under `Cc1nn(C)c2cnn(Cc3ccc(C(=O)NC4CC4)o3)c12` stands 16.8%; under `CCOC(=O)CCC(=O)N1CCC(Oc2ccc(C(F)(F)F)cn2)CC1`, 32.4%. The result for `Cn1cc(N2C[C@@H]3CN(S(=O)(=O)C4CC4)C[C@@H]3C2=O)cn1` reads 9.79%; that for `COCCNC(=O)c1cc(-c2ccc3c(c2)CCO3)n[nH]1`, -18.9%.

For `O=C(CCc1nc2cccnc2[nH]1)Nc1ccc2c(c1)NC(=O)CO2`, the INHIBITION amounted to 14.8%. The result for `CN1C(=N)NC(=O)/C1=C\c1ccc(-c2ccc(F)cc2)o1` reads 19.3%. The result for `CC(C)NC(=O)c1cccc(NC(=O)CCCc2nc(C(C)C)no2)c1` reads -8.87%; that for `O=C(c1ccc[nH]1)N1CCN(Cc2ccncc2)c2ncccc2C1`, 23.3%. The result for `Cc1nc(CN2C[C@@H]3CN(C(=O)c4ccoc4C)C[C@@H]3C2=O)cs1` reads 64.9%; that for `CCOC(CC)C(=O)NCCC(=O)N1CCN(c2ccccn2)CC1` (configuration not stated), -36.3%; that for `CC(C)c1nc(CS(=O)(=O)Cc2noc(C3CC3)n2)cs1`, 47.6%. Take `CCc1ccc(C(=O)NC(C)c2ccc(S(C)(=O)=O)c(F)c2)o1` (configuration not stated): the INHIBITION is 6.33%. Turning to `Cn1nc(C2CNCCO2)cc1CCOc1cccc(C(F)(F)F)c1` (configuration not stated), the INHIBITION was found to be 37.8%. On to `CC(=O)N1CCC2(CC1)COCCN2Cc1ccc(F)cc1`, for which the INHIBITION is 34.7%.

For the compound `COc1ccc(N2CCN(C(=O)NC(C)c3nncn3C)CC2)cc1` (configuration not stated), the INHIBITION is on record as 19.4%. Turning to `COc1ncccc1NC(=O)N(C1CC1)C(C)C(C)C` (configuration not stated), the INHIBITION is 31.3%. Under `O=C(O)c1ncccc1OCC(F)(F)F` stands 59.1%; under `CCc1ccc(C(=O)N2CCC(c3nncn3CC)CC2)cc1`, -3.16%; under `CCn1ccnc1CN(C)C(C(=O)O)c1ccc(C(C)(C)C#N)cc1` (configuration not stated), 42.8%. The result for `COCCOC1CCN(C(C(=O)O)c2ccc3c(c2)OCO3)CC1` (configuration not stated) reads 14.9%; that for `CCCC(NC(=O)c1cc(C)c(F)cc1F)c1nnn[nH]1` (configuration not stated), 58.5%. Under `CCOCC(=O)Nc1nccn1Cc1ccccc1Cl` stands 22.8%. With `CC(C)NC(=O)N1CC[C@@H](N(C)C)[C@@H]1Cc1ccccc1`, the INHIBITION was 0.804%. The result for `CCCS(=O)(=O)N1CCC(NC(=O)c2cc3ccccc3s2)CC1` reads 67.1%; that for `COc1cc(CNC(C)Cn2cccn2)cc(OC)c1` (configuration not stated), 25.1%; that for `Cc1cc(N2CCc3c(ncn3C)C2)n2nc(C(F)(F)F)nc2n1`, 20%. The result for `CC(=O)N1CCC2(CC1)CC(Oc1ccccc1)CO2` (configuration not stated) reads 33.5%; that for `Cc1nccn1[C@@H]1CC[C@@H](N(C)S(=O)(=O)c2ccccc2F)[C@H]1O`, -0.05%. The result for `CN(CCn1ccc2ccccc21)C(=O)Cc1nnn[nH]1` reads 62.8%; that for `CCn1nc(C)c2nc(C(C)C)nc(NC)c21`, 16.8%; that for `Cc1nn(C)c2cnn(Cc3ccc(C(=O)N4CCN(C)CC4)o3)c12`, 65.6%. As for `CCn1cc(-c2cc(C(F)(F)F)n(CCCN)n2)cn1`, the INHIBITION amounted to 8.53%. Under `CC1CN(CC(=O)NCc2ccccc2)CCN1Cc1nccn1C` (configuration not stated) stands 22.93%; under `O=C(Cc1ccc2c(c1)OCCO2)N1CCN(c2cnccn2)CC1`, -5.25%; under `CC(C)(C)c1cc(NC(=O)CN2CCn3c(nnc3C3CC3)C2)on1`, -3.8%. The result for `O=S(=O)(Cc1c(F)cccc1F)NCCOc1cccnc1` reads 42.4%.

Consider `Cn1nc2c(cc1=O)CN(c1ncnc3sccc13)CC2`, for which the INHIBITION is reported as 42.3%. On to `COCCOc1ncccc1C(=O)Nc1ccc(-n2cncn2)c(F)c1`, for which the INHIBITION turned out to be 13.1%. In the case of `CC(C)n1cc(C(=O)NCC(CO)Cc2cccs2)cn1` (configuration not stated), the INHIBITION is listed as 5.78%. As to `c1cc(C2CC2)n2cnc(C3CN(Cc4ccncc4)CCO3)c2c1` (configuration not stated), the INHIBITION is listed as 51.2%. As for `Cc1cnn(CC2CN(c3ncnc4ccsc34)CCO2)c1` (configuration not stated), the INHIBITION stood at 83.7%.

`O=C(NCc1ccoc1)c1ccc(C2CCCN2CC2CCOCC2)s1` (configuration not stated): the INHIBITION is recorded as 22.7%. The result for `CCCc1cc(=O)[nH]c(-c2ccccc2CN(C)CCC(C)C)n1` reads 36.6%. The result for `CN1CCCN(C(=O)NCCNc2ncccn2)CC1` reads 16.8%. The result for `Cc1ccc(CN2CCS(=O)(=O)C(C)(C)C2)cc1C` reads 70.1%; that for `Cn1cc(C2CCCN2CCCn2c(=O)oc3ccccc32)cn1` (configuration not stated), 1.84%.

Consider `CN(Cc1nc(Cc2cccc(F)c2)no1)C1CCOCC1`, for which the INHIBITION is on record as -24.2%.

On to `CCNC(=O)C1CCN(c2cc(-c3ccccc3)nc3ccnn23)C1` (configuration not stated), for which the INHIBITION is 33%. Under `C[C@H]1C[C@H]2CN(Cc3ccccn3)CC[C@@H]2O1` stands 46.2%; under `Fc1ccc(CC2CCN(Cc3cscn3)CC2)cc1`, 68.1%; under `c1ccc(CO[C@H]2CN(c3ncccn3)C[C@@]23CCCO3)cc1`, -42.1%.
